Results as given in PubChem BioAssay (NCATS).
Records with an inconclusive call do not appear. Active and inactive are the calls of the source. The call rests on the fitted dose curve; in most records, active means well fitted inhibition curve with a large enough effect; inconclusive means small, poorly fitted or top-dose-only effect; inactive means flat fitted curve, though single readings scatter.

Experiments:
Assay in all cases: qHTS profiling for inhibitors of Plasmodium falciparum proliferation (AID 504749); further: nearly all actives have a fitted effect of over 60% in size
Settings in all cases: P. falciparum in erythrocytes, SYBR Green DNA, 72 h; series mostly up to 28.7 µM
[1] = tested on: CP256
Outline: (§1)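 P. falciparum-infected erythrocytes (0.3% parasitemia, 2.5% hematocrit) incubated with compound 72 h at 37 C, 5% CO2. Parasite DNA detected by SYBR Green after lysis, overnight at room temperature; normalised to 0.29 uM artemisinin and DMSO.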

[2] = tested on: CP260
Outline: as §1

[3] = tested on: CP262
Outline: as §1

[4] = tested on: CP265
Outline: as §1

[5] = tested on: CP268
Outline: as §1

[6] = tested on: CP269
Outline: as §1

[7] = tested on: CP297
Outline: as §1

[8] = tested on: CP305
Outline: as §1

[9] = tested on: CP315
Outline: as §1

[10] = tested on: CP325
Outline: as §1

[11] = tested on: CP329
Outline: as §1

[12] = tested on: DFO2036
Outline: as §1

[13] = tested on: DIV14
Outline: as §1

[14] = tested on: DIV17
Outline: as §1

[15] = tested on: DIV30
Outline: as §1

[16] = tested on: Dd2
Outline: as §1

[17] = tested on: ECU
Outline: as §1

[18] = tested on: FAB9
Outline: as §1

[19] = tested on: HB3
Outline: as §1

[20] = tested on: JCK
Outline: as §1

[21] = tested on: P93_24
Outline: as §1

[22] = tested on: P94_40
Outline: as §1

[23] = tested on: PAD
Outline: as §1

[24] = tested on: PC15
Outline: as §1

[25] = tested on: PC26
Outline: as §1

[26] = tested on: PC49
Outline: as §1

[27] = tested on: SC27B
Outline: as §1

[28] = tested on: TAB113
Outline: as §1

Measured: Potency

C=C1C(=O)O[C@@H]2[C@@H]1CC/C(C)=C\CC[C@@]1(C)O[C@H]21
inactive: [1] | [2] | [3] | [4] | [5] | [6] | [7] | [8] | [9] | [10] | [11] | [12] | [13] | [14] | [15] | [16] | [17] | [18] | [19] | [20] | [21] | [22] | [23] | [24] | [25] | [26] | [27] | [28]
